Here are results for 1 sequence from paper PMC7862700, “An all-to-all approach to the identification of sequence-specific readers for epigenetic DNA modifications on cytosine”.

Common to all, as to assay: DAPPL (digital affinity profiling via proximity ligation, sequencing); 10 mM Tris-HCl pH 7.5, 50 mM NaCl, 1 mM DTT, 4% glycerol, room temperature, 30 min; GST-TFs on glutathione beads, 16-mer random dsDNA library, 0.1% formaldehyde crosslink after washing; high values mean tight binding
The target in one experiment is T1, FLI1 (Homo sapiens, UniProt Q01543 1-452).
T1 sequence: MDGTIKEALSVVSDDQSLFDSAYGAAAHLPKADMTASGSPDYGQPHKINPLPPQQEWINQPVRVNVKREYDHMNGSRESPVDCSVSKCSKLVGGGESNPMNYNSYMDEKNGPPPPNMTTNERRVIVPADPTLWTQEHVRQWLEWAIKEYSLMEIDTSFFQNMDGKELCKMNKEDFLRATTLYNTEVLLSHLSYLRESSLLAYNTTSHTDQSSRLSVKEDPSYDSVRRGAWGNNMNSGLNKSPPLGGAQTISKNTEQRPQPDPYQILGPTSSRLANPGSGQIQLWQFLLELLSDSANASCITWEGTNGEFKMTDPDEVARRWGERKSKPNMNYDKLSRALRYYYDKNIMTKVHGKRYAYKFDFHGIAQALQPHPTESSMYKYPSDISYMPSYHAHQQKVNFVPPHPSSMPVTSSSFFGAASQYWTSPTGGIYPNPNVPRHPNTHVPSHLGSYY
To be noted: protein: recombinant; tags: N-terminal GST; dsDNA, one strand shown. Put shortly: (§1)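 Binding signal is defined as a hexamer's read frequency for one factor over its frequency for the tag-only sample. To obtain reads, GST-fused human transcription factors were expressed in yeast, captured on glutathione beads, barcoded with DNA and pooled with that sample. Pools met 200 nmole of a 16-mer random double-stranded DNA library in Tris/NaCl/DTT/glycerol buffer for 30 min at room temperature before washing, 0.1% formaldehyde crosslinking, proximity ligation (BsaI/T4 ligase, 1 h, 37 °C), PCR and Illumina NextSeq500 sequencing.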

The target in the next experiment is T2, ELK1 (Homo sapiens, UniProt P19419 1-428).
T2 sequence: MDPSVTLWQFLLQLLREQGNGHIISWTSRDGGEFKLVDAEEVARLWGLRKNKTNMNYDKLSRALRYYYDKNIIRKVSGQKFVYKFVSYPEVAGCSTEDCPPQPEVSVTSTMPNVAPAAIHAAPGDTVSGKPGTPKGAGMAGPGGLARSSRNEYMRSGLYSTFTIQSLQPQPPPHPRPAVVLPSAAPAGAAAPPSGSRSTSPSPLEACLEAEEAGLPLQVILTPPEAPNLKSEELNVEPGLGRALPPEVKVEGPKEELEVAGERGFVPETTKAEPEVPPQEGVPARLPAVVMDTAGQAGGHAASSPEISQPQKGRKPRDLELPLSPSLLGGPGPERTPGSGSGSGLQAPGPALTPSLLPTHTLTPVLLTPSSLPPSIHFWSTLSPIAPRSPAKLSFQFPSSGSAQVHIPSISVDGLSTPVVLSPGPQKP
As to conditions: protein: recombinant; tags: N-terminal GST; dsDNA, one strand shown. The method in brief: as §1

The target in the next experiment is T3, GABPA (Homo sapiens, UniProt Q06546 1-454).
T3 sequence: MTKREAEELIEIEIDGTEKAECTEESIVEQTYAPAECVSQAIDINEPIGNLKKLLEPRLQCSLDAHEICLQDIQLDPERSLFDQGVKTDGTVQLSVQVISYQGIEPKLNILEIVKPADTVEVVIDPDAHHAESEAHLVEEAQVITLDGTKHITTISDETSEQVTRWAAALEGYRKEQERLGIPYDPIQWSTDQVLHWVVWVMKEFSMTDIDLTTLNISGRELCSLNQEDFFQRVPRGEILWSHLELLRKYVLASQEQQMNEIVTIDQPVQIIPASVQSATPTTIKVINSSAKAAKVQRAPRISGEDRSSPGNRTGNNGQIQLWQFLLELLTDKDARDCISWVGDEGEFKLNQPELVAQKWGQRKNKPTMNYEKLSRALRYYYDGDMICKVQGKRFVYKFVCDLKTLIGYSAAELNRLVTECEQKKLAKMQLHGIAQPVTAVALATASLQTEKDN
To be noted: protein: recombinant; tags: N-terminal GST; dsDNA, one strand shown. Put shortly:
as §1

A further experiment has as its target T4, ERG (Homo sapiens, UniProt P11308 1-479).
T4 sequence: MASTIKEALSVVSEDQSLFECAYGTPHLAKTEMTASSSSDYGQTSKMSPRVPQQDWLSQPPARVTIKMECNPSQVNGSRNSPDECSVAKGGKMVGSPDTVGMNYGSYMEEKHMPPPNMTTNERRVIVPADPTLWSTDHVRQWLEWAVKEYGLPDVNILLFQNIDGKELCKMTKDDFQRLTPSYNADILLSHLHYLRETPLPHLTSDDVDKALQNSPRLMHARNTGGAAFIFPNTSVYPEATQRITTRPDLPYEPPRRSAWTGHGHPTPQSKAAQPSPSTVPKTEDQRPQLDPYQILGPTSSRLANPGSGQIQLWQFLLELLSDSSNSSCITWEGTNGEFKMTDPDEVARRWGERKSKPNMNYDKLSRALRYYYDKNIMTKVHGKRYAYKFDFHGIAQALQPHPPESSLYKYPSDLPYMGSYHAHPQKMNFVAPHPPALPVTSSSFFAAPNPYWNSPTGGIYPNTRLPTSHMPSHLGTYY
To be noted: protein: recombinant; tags: N-terminal GST; dsDNA, one strand shown. Put shortly: as §1

Another experiment has as its target ELF1 (Homo sapiens, UniProt P32519 1-619). As to conditions: protein: recombinant; tags: N-terminal GST; dsDNA, one strand shown. The method in brief: as §1
Another experiment has as its target T5, EHF (Homo sapiens, UniProt Q9NZC4 1-300).
T5 sequence: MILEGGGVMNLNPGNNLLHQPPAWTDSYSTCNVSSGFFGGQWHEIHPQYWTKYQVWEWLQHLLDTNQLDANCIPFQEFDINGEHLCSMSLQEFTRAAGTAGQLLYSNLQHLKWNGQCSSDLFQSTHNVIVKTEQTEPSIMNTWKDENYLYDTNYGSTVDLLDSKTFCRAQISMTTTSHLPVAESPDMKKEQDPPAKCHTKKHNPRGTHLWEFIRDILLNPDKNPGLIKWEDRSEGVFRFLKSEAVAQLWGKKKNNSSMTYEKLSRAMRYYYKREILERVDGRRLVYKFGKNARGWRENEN
To be noted: protein: recombinant; tags: N-terminal GST; dsDNA, one strand shown. Put shortly: as §1

The next experiment deals with SPI1 (Homo sapiens, UniProt P17947 1-270). To be noted: protein: recombinant; tags: N-terminal GST; dsDNA, one strand shown. Put shortly: as §1
The target of a further experiment is SPIB (Homo sapiens, UniProt Q01892 1-262). As to conditions: protein: recombinant; tags: N-terminal GST; dsDNA, one strand shown. The method in brief: as §1
In a further experiment the target is T6, ELK3 (Homo sapiens, UniProt P41970 1-407).
T6 sequence: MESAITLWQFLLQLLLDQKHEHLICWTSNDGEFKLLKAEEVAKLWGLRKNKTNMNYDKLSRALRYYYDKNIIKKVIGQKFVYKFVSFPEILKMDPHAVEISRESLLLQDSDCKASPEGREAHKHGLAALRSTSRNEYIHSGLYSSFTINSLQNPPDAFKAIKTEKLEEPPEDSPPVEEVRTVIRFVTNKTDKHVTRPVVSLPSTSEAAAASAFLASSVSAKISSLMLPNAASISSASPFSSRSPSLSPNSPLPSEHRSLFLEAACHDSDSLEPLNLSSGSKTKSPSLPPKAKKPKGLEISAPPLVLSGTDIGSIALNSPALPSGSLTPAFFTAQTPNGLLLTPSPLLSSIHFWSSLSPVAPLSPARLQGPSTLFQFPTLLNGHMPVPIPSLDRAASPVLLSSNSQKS
As to conditions: protein: recombinant; tags: N-terminal GST; dsDNA, one strand shown. The method in brief: as §1

A further experiment concerns the target T7, FEV (Homo sapiens, UniProt Q99581 1-238).
T7 sequence: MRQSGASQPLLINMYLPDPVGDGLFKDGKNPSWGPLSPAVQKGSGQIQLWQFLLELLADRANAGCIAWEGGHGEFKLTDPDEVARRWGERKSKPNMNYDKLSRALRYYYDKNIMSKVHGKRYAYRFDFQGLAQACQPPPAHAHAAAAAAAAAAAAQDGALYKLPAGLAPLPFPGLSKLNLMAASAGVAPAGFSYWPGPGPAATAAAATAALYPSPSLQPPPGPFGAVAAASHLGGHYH
To be noted: protein: recombinant; tags: N-terminal GST; dsDNA, one strand shown. Put shortly: as §1

In a further experiment the target is ETV5 (Homo sapiens, UniProt P41161 1-510). As to conditions: protein: recombinant; tags: N-terminal GST; dsDNA, one strand shown. The method in brief:
as §1

The target in another experiment is HSF1 (Homo sapiens, UniProt Q00613 1-529). As to conditions: protein: recombinant; tags: N-terminal GST; chain copies: 3; dsDNA, one strand shown. The method in brief: as §1
In the next experiment the target is ELF4 (Homo sapiens, UniProt Q99607 1-663). To be noted: protein: recombinant; tags: N-terminal GST; dsDNA, one strand shown. Put shortly: as §1
The target in another experiment is T8, ELK4 (Homo sapiens, UniProt P28324-2 1-405).
T8 sequence: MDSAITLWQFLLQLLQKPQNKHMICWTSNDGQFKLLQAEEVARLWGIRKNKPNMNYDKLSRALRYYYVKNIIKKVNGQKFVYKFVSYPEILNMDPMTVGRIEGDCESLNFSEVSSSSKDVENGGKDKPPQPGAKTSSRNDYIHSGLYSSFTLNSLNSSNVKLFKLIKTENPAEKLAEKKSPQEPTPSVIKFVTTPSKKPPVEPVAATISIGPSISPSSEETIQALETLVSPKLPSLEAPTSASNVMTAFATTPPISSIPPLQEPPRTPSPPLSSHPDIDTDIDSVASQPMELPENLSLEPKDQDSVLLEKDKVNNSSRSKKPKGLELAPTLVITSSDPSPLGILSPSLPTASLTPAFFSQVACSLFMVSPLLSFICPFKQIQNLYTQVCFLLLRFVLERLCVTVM
To be noted: protein: recombinant; tags: N-terminal GST; dsDNA, one strand shown. The method in brief: as §1

The next experiment deals with T9, ETV2 (Homo sapiens, UniProt O00321 1-342).
T9 sequence: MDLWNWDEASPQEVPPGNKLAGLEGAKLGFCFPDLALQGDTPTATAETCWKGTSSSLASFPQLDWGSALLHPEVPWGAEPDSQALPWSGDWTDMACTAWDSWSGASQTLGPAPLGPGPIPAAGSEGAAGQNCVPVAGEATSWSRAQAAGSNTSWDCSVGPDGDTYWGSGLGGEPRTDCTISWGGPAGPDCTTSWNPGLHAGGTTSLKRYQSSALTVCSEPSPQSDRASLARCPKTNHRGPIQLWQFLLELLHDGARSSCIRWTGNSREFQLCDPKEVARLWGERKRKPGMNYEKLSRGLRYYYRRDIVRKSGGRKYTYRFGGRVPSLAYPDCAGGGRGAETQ
As to conditions: protein: recombinant; tags: N-terminal GST; dsDNA, one strand shown. The method in brief: as §1

For a further experiment, the target named is T10, ELF3 (Homo sapiens, UniProt P78545 1-371).
T10 sequence: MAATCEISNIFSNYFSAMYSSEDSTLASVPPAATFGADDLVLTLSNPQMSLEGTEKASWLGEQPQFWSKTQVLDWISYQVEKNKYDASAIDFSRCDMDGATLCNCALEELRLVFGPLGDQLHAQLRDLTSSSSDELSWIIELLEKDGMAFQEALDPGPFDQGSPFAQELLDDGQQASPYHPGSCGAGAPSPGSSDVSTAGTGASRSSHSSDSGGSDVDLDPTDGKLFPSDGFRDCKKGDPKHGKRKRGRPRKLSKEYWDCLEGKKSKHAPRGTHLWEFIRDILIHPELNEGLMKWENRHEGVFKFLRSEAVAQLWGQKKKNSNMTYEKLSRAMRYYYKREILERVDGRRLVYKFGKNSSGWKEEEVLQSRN
As to conditions: protein: recombinant; tags: N-terminal GST; dsDNA, one strand shown. The method in brief:
as §1

The target of a further experiment is CRX (Homo sapiens, UniProt O43186 1-299). As to conditions: protein: recombinant; tags: N-terminal GST; dsDNA, one strand shown. The method in brief:
as §1

A further experiment has as its target ETV1 (Homo sapiens, UniProt P50549 1-477). To be noted: protein: recombinant; tags: N-terminal GST; dsDNA, one strand shown. Put shortly:
as §1

Sequence of SPIB (Q01892 whole entry): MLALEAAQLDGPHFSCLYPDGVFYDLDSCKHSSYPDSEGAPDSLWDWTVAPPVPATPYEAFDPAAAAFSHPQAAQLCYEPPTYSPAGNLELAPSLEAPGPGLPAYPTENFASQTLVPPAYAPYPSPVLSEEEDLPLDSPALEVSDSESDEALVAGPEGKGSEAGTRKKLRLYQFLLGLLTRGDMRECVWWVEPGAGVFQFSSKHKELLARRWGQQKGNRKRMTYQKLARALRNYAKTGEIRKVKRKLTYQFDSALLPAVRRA
Sequence of ETV5 (P41161 whole entry): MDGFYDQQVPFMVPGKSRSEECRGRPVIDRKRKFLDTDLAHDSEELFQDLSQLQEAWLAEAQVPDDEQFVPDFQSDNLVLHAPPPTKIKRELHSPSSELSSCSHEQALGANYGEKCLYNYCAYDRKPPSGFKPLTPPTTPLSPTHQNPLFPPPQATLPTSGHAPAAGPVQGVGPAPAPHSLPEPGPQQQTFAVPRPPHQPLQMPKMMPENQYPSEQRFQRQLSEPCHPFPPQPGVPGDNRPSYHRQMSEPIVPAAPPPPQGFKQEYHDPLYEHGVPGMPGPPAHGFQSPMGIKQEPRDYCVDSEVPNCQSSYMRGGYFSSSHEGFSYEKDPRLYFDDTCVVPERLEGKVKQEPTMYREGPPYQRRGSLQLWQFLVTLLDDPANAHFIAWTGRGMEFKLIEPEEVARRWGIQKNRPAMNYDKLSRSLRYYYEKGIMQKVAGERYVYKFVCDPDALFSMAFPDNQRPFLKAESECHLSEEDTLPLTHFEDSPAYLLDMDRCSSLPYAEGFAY
Sequence of ELF1 (P32519 whole entry): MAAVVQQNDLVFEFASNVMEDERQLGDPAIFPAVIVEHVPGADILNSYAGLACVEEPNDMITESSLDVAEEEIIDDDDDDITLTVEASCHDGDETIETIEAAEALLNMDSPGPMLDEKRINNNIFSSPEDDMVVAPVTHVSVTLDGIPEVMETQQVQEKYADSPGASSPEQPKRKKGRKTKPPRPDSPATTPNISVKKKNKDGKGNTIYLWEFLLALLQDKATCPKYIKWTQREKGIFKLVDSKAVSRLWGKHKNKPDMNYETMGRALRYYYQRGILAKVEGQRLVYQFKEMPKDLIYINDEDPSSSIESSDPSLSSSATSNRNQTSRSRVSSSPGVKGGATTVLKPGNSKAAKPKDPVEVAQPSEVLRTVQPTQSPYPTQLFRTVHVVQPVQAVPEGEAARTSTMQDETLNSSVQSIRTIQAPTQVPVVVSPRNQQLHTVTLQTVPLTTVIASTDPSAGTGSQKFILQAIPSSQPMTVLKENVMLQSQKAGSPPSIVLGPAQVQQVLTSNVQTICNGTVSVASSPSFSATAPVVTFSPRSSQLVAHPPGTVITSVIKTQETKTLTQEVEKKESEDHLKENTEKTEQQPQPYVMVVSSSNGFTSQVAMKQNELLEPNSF
Sequence of ELF4 (Q99607 whole entry): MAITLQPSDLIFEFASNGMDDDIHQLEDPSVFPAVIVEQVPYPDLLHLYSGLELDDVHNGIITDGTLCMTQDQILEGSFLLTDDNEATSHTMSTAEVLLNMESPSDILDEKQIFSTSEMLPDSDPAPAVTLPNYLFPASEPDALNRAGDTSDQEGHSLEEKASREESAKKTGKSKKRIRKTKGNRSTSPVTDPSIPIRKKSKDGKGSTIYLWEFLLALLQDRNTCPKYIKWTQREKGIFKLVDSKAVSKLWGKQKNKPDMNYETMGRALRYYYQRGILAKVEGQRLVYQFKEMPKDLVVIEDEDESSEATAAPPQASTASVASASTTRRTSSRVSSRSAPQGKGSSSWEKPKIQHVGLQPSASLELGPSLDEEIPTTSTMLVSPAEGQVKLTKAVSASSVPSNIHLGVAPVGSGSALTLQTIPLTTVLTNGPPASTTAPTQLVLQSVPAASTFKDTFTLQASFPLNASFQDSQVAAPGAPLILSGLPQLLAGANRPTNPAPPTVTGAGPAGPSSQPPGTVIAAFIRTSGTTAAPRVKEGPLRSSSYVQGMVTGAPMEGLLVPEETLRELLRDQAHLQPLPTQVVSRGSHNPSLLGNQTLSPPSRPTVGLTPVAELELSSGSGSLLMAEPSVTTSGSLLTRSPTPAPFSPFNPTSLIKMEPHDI
Sequence of CRX (O43186 whole entry): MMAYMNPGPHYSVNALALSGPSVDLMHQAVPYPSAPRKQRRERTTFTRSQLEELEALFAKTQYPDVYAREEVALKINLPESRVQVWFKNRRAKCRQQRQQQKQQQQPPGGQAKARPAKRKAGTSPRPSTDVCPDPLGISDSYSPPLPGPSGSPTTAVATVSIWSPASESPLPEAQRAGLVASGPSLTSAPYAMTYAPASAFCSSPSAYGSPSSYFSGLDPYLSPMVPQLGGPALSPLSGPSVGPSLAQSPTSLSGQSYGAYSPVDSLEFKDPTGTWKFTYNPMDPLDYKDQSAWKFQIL
Sequence of ETV1 (P50549 whole entry): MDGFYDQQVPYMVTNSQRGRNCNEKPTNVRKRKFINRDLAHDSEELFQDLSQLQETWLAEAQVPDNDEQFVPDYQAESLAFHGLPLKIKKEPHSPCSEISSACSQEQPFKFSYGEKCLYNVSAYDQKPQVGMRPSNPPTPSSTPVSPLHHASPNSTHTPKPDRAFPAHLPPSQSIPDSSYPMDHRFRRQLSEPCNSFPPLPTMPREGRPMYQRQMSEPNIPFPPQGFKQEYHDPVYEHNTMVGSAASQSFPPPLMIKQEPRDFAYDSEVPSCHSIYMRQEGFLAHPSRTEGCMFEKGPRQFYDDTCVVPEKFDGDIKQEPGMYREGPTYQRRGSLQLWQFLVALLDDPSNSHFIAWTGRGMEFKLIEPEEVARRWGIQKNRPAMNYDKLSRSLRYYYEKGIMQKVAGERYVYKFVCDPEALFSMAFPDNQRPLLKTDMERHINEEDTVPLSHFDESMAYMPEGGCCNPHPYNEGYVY
Sequence of HSF1 (Q00613 whole entry): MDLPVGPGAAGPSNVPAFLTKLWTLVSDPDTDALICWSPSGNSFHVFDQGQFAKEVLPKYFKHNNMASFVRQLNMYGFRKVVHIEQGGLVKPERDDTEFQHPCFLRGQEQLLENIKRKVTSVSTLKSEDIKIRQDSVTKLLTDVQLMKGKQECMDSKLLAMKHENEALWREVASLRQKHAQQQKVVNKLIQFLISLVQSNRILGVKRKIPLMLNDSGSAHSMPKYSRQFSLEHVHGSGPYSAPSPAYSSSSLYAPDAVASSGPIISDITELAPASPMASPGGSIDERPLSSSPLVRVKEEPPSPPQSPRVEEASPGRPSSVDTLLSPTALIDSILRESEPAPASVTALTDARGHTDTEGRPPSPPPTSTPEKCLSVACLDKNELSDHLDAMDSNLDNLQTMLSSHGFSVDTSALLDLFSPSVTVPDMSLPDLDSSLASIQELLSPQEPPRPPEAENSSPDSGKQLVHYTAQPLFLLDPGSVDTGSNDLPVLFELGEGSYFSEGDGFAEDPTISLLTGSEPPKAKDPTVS

In the case of TTCATA, the binding signal in the experiment with FLI1 was 1.17 fold enrichment (6-mer frequency, TF over GST control); with ELK1, 1.16 fold enrichment (6-mer frequency, TF over GST control); with GABPA, 1.18 fold enrichment (6-mer frequency, TF over GST control); in the experiment with ERG, 1.11 fold enrichment (6-mer frequency, TF over GST control); with ELF1 it was 1.19 fold enrichment (6-mer frequency, TF over GST control); with EHF, 1.18 fold enrichment (6-mer frequency, TF over GST control). Moreover, the binding signal with SPI1 was 1.18 fold enrichment (6-mer frequency, TF over GST control); with SPIB, 1.23 fold enrichment (6-mer frequency, TF over GST control); in the experiment with ELK3, 1.16 fold enrichment (6-mer frequency, TF over GST control); in the experiment with FEV, 1.12 fold enrichment (6-mer frequency, TF over GST control); with ETV5, 1.1 fold enrichment (6-mer frequency, TF over GST control); with HSF1 it was 1.05 fold enrichment (6-mer frequency, TF over GST control). In addition, the binding signal is 1.19 fold enrichment (6-mer frequency, TF over GST control) with ELF4; 1.2 fold enrichment (6-mer frequency, TF over GST control) in the experiment with ELK4; 1.06 fold enrichment (6-mer frequency, TF over GST control) in the experiment with ETV2; 1.24 fold enrichment (6-mer frequency, TF over GST control) with ELF3; 1.2 fold enrichment (6-mer frequency, TF over GST control) with CRX; 1.24 fold enrichment (6-mer frequency, TF over GST control) with ETV1.
